An excerpt weighted towards active compounds, which were near 6.3% of everything screened.
TGFb SMAD3 inh = inhibitors of TGF-b signaling | HepG2 CAGA-GFP TGF-b/SMAD3 reporter, GFP fluorescence, 18 h; TGF-beta stimulated, 500 pg/mL final | Potency, µM (titrated, usually from 46.1 µM), for inactives: top-dose activity, negative = inhibition, usual class: inhibitors | hit rate 1.2% among 410,000 | AID 588855; further: on the % scale 0 is the no-effect control and ±100 the full control effect; nearly all actives have a fitted effect of over 65% in size
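Inhibition of TGF-beta-driven CAGA-GFP reporter expression in HEPG2 cells is measured by cellular GFP fluorescence after 18 h stimulation with 500 pg/mL recombinant TGF-beta in 1% FBS medium at 37 degrees C.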
VP16 counter = counter-screen for ROR gamma inhibitors: Gal4-VP16 reporter. hit rate 3.5% among 310,000. Drosophila S2 Gal4-VP16 UAS-luciferase, luminescence, 20 h. Potency, µM (titrated, usually from 53.6 µM), for inactives: at the highest dose activity, negative = inhibition, usual class: inhibitors;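 further: Gal4-VP16 expression switched on by copper sulfate through the metallothionein promoter; on the % scale 0 is the no-effect control and ±100 the full control effect; nearly all actives have a fitted effect of over 50% in size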
HepG2 viability = counter-screen for TGF-b inhibitors: cytotoxicity in HepG2 cells; HepG2 CAGA-GFP viability, ATP luminescence, 18 h; Potency, µM (doses to about 46.1 µM), without a hit: at the highest dose activity change, negative = cytotoxicity, most hits filed as cytotoxic; hit rate 0.76% among 410,000; AID 588856
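CellTiter-Glo luminescence gave cytotoxicity after 18 hours at 37 degrees C. The cells were HepG2 CAGA-GFP in 1% FBS DMEM, stimulated with 500 pg/mL TGF-beta after compound addition. %Activity was normalised to no-cell wells (complete cell-killing) and DMSO (no toxicity), and curves were fitted and classified.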
S2 tox = viability counter-screen for ATXN expression inhibitors. AID 651635. hit rate 0.49% among 400,000. S2 cells (HEK-293 line with an ATXN2-luciferase reporter) viability, CellTiter-Fluor protease fluorescence, 24 h. Potency, µM (doses to about 56.7 µM), actives largely listed as cytotoxic; further: nearly all actives have a fitted effect of over 40% in size
RORgamma inh = ROR gamma (mouse) transcription inhibition; P51450; Drosophila S2 Gal4-RORgamma UAS-luciferase reporter, 20 h; Potency, µM (series often up to 53.6 µM), for the others: top-dose activity change, negative = inhibition, hits mostly inhibitors; hit rate 5.4% among 310,000; AID 2551; further: on the % scale 0 is the no-effect control and ±100 the full control effect; nearly all actives have a fitted effect of over 60% in size
Target sequence (P51450 whole entry, looked up, the tested form may be a part): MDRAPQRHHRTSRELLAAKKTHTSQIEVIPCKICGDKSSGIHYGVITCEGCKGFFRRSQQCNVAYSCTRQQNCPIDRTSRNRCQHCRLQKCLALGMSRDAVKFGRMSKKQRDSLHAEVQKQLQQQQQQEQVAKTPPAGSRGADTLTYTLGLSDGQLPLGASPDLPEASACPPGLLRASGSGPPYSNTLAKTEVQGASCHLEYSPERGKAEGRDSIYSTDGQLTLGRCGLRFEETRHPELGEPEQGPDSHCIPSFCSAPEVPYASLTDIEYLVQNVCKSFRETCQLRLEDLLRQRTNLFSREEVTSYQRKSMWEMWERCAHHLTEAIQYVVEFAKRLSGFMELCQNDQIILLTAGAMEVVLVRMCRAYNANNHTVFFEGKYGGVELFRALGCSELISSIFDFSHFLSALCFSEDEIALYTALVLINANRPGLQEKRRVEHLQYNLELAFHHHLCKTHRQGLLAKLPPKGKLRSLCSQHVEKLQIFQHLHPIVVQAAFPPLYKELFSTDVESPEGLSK
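Read-out: Photinus luciferase luminescence; inhibitors lower reporter signal. Insect Schneider cells with Gal4-ROR gamma fusion under metallothionein promoter, UAS reporter; 700 uM final copper sulfate induction, 20 hr, ambient temperature.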
ATXN2 expr inh = reduces ATXN2 reporter expression in HEK-293 cells; HEK-293 ATXN2-luciferase reporter, luminescence, 24 h; hit rate 0.72% among 360,000; Potency, µM (doses to about 57 µM), for the others: top-dose activity change, negative = inhibition, hits mostly inhibitors; further: on the % scale 0 is the no-effect control and ±100 the full control effect; nearly all actives have a fitted effect of over 55% in size
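qHTS (up to 57 uM final) was run with 24 h compound exposure of reporter cells at 37 °C. Each well was multiplexed: SteadyGlo luminescence measured ATXN2-luciferase expression after a fluorogenic Gly-Phe-AFC viability readout (25 uM final).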
* hit, by the source's call; i = inactive; ? = inconclusive; . = not tested or not shown; ! = not confirmed by another sample; [ ] = dose if it differs, or a comment. The call rests on the fitted dose curve; in most records, active means well fitted curve in the direction sought with a large enough effect; inconclusive means small, poorly fitted or top-dose-only effect, or another doubt; inactive means no such curve, though single readings can be large; an effect the other way counts as inactive or inconclusive. Potency means the concentration at half of the fitted maximal effect.

SMILES	TGFb SMAD3 inh	VP16 counter	HepG2 viability	S2 tox	RORgamma inh	ATXN2 expr inh
CC(C)C(=O)Nc1sc2c(c1-c1nc3ccccc3[nH]1)CCCC2	5%	0%	-33%	i	11µM*	8%
CCOC(=O)C(=O)N(C)c1c(CC)nc2c(OCc3ccccc3OC)cccn12	10%	.	-15%	i	.	-1%
Cc1ccccc1N1C(=O)c2cccc3c(N(C)CCO)ccc(c23)C1=O	33%	-2%	-10%	i	11µM*	-2%
CCOC(=O)N1CCc2c(sc3c2c(=O)n(-c2ccc(CC)cc2)c(=O)n3CC(=O)c2ccc(F)cc2)C1	-15%	.	-5%	.	.	.
Cc1ccc(-n2ncc(C(=O)NCCN3CCC(Cc4ccccc4)CC3)c2C2CCN(C(=O)OC(C)(C)C)CC2)cc1	?	.	13µM*	.	.	.
O=C(NC1CC1)C1CCN(C2CCN(C(=O)Cc3ccc4c(c3)OCO4)CC2)CC1	-1%	-16%	-11%	i	10µM*	-3%
COc1ccc(CCNC(=S)NC(=O)c2ccc(Br)cc2)cc1OC	-25%	?	-28%	i	13µM*	?
O=C(OCC1CCCO1)c1ccc2c(c1)N(Cc1cccc(Cl)c1)C(=O)c1ccccc1S2(=O)=O (configuration not stated)	-26%	.	-6%	i	.	5%
O=C(NNC(=S)NC(=O)c1ccccc1)c1ccc([N+](=O)[O-])cc1	-21%	1.4µM*	-49%	i	3.5µM*	.
CNS(=O)(=O)c1cc(-c2nnc(Nc3ccc(NC(C)=O)cc3)c3ccccc23)ccc1C	?	-1%	13%	i	33%	13%
C=CCOc1c(CNc2nccs2)cccc1OCC	?	?	-7%	i	11µM*	-16%
COc1cc(C2NC(=O)C(C#N)=C(S)N2c2ccccc2)ccc1OC(C)C (configuration not stated)	-6%	?	-44%	i	10µM*	-6%
Cc1cc(N2CCCCC2)n2ncc(-c3ccccc3)c2n1	-3%	10µM*	-9%	i	?	25%
CC(=O)Nc1cccc(Oc2ncnc3scc(-c4ccc(C)cc4)c23)c1	?	-17%	-27%	32µM*	?	?
COc1ccc(-c2nc3ccccc3n2OCC(=O)O)cc1	0%	13µM*	-188%	i	?	2%
COc1ccc(CNC(=O)C(C)N(Cc2ccccc2OC)C(=O)c2snc(C(N)=O)c2N)cc1 (configuration not stated)	5%	24%	-28%	i	10µM*	4%
COc1cc(OC)cc(C(=O)NNC(=S)NCc2ccco2)c1	-3%	-21%	-9%	i	-41%	-7%
Cc1cc(SCC(=O)c2cc3ccccc3o2)nc2ccccc12	31%	?	-14%	i	11µM*	3%
Cc1ccc2cc(CNCc3cccc4ccccc34)c(N3CCC(O)CC3)nc2c1	.	.	.	i	.	.
Cc1ccc(S(=O)(=O)N2CCN(c3nc(-c4ccc(CN5CCOCC5)s4)nc4ccccc34)CC2)cc1	4%	.	3%	.	.	.
Cc1ccsc1C(=O)N/N=C/c1ccc2c(c1)OCO2	-18%	?	5.6µM*	i	?	43%
COc1ccc(/C=N/NC(=S)NCc2ccccc2)cc1OC	-2%	?	-3%	i	10µM*	-10%
CCC(=O)O[C@]1(C(=O)CCl)[C@@H](C)CC2C3C[C@H](F)C4=CC(=O)C=CC4(C)[C@@]3(F)C(O)CC21C (some centres not stated)	.	-7%	.	.	-16%	.
O=C(NNC(=O)c1ccc([N+](=O)[O-])cc1)c1ccc(Br)cc1	8%	-14%	-2%	i	-11%	-6%
CCNC(=S)NCc1ccc2c(c1)OCO2	-14%	-18%	13%	i	-31%	5%
SMILES	TGFb SMAD3 inh	VP16 counter	HepG2 viability	S2 tox	RORgamma inh	ATXN2 expr inh
O=C(NCCCn1ccnc1)c1nn2c(C(F)(F)F)cc(-c3ccc(Br)cc3)nc2c1Cl	18%	?	5.6µM*	?	?	?
COc1ccc(NC(=O)c2c(N)no[n+]2[O-])cc1	?	8%	-4%	i	17%	-29%
O=C(CCNc1ccc(F)cc1)c1cccc([N+](=O)[O-])c1	?	?	-40%	i	13µM*	-23%
O=c1nc2onnc2c(C=NO)[nH]1	-4%	.	-2%	?	.	8%
COc1ccc(OCC(=O)NNC(=S)NC(=O)c2ccc([N+](=O)[O-])cc2)cc1	-1%	5.6µM*	-23%	i	5.6µM*	8%
C/C(=N\NC1=NCCN1)c1ccc(N)c([N+](=O)[O-])c1	1%	?	-1%	i	?	10%
CCNC(=S)NNC(=O)c1cc(C2CC2)nc2ccccc12	-18%	?	-2%	i	0.71µM*	-7%
CC(NC(=O)c1ccc([N+](=O)[O-])o1)C1CC2CCC1C2 (configuration not stated)	?	.	-185%	?	.	-20%
COc1ccccc1-c1nnc(NC(=O)CCS(=O)(=O)c2ccccc2)o1	?	10µM*	-44%	i	10µM*	2%
CCOC(=O)[C@@H](C)N(C(=O)OC(C)(C)C)S(=O)(=O)N(Cc1ccccc1)[C@H](C(=O)OC)C(C)C	10µM*!	.	-31%	?	.	-8%
NC(=O)C(NN=C(c1ccccc1)c1ccccc1)c1ccccc1 (configuration not stated)	5%	.	-9%	?	.	.
Cc1cccc(-n2c(-c3ccc(Br)o3)n[nH]c2=S)c1	3%	.	-10%	i	.	-20%
COc1ccc(OC)c(NC(=O)COC(=O)COc2c(Cl)cc(Cl)c3ccc(C)nc23)c1	-6%	.	-7%	i	.	4%
COc1ccc(CNC(=S)N/N=C/c2ccncc2)cc1	-10%	?	-1%	i	?	5%
CCN1CCN(c2ccc(NC(=O)c3ccc([N+](=O)[O-])o3)cc2Cl)CC1	?	4%[10 µM]	-6%	?	-33%	-11%
COc1ccc(C2C=C3CNS(=O)(=O)C3CC2OC(=O)c2ccc(C(F)(F)F)cc2)cc1 (configuration not stated)	14µM*	?	-88%	.	?	.
Cc1cc(C)nc(N/N=C/c2ccccc2OCc2cccc(Br)c2)n1	?	35µM*	-26%	i	50µM*	-8%

Screening results from PubChem BioAssay.
